# Calls of active or inactive are those of the source.
# Experiments:
# [1] = system: Plasmodium falciparum Sir2 (PF13_0152, Sir2A); experiment: pfSir2 binders on small-molecule microarrays, primary screen, biochemical, small-molecule microarray, 635 nm fluorescence (AID 1098); settings: small-molecule microarray binding, fluorescence 635 nm; higher = more signal;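 further: score merges spot fluorescence intensity with its signal-to-noise ratio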
# [2] = small-molecule microarray binders of probe aDKK1, primary screen, biochemical, biotinylated probe, 635/667 nm fluorescence (AID 1099); settings: higher = more signal;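 further: score merges 667nm spot fluorescence with signal to noise across triplicate slides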
# [3] = small-molecule microarray binders of probe aCHRDL2, primary screen, biochemical, biotinylated probe, 635/667 nm fluorescence (AID 1100); settings: higher = more signal
# [4] = splicing luciferase reporter signal modulators, primary screen, spliceosome inhibition project, cell-based, HEK293, splice +/- reporter (AID 1101); settings: luminescence, 24 h, higher = more signal, called active from +8 up or from −8 down;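 further: HEK293 cells carrying a splicing-competent luciferase reporter gene; test concentration not given here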
# [5] = target: Fibroblast growth factor 10 (Homo sapiens) (UniProt O15520); experiment: FGF10 binders on small-molecule microarrays, primary screen, biochemical, small-molecule microarray, 635 nm fluorescence (AID 1102); settings: FGF10 binding, fluorescence 635 nm, higher = more signal
# [6] = system: glycogen synthase kinase-3 (GSK3A per assay name; protocol says GSK3B); experiment: GSK3 binders on small-molecule microarrays, primary screen, biochemical, small-molecule microarray, 635 nm fluorescence, GSK3A (AID 1103); settings: small-molecule microarray binding, fluorescence 635 nm; higher = more signal; further: the record names both GSK3A and GSK3B
# [7] = target: Epidermal growth factor receptor (Homo sapiens) (UniProt P00533); experiment: EGFR binders on small-molecule microarrays, primary screen, biochemical, small-molecule microarray, 635 nm fluorescence (AID 1104); settings: EGFR binding, higher = more signal;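 further: score merges 667 nm emission intensity with spot signal to noise over triplicate slides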
# [8] = target: Follistatin-related protein 3 (Homo sapiens) (UniProt O95633); experiment: FSTL3 binders on small-molecule microarrays, primary screen, biochemical, small-molecule microarray, 635 nm fluorescence (AID 1105); settings: FSTL3 binding, higher = more signal;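 further: score merges emission near 667 nm and signal to noise per printed spot across three slides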
# [9] = target: Dickkopf-related protein 1 (Homo sapiens) (UniProt O94907); experiment: DKK1 binders on small-molecule microarrays, primary screen, biochemical, small-molecule microarray, 635 nm fluorescence scan (AID 1106); settings: DKK1 binding, higher = more signal;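 further: score merges emission near 667 nm with signal to noise over three replicate slides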
# [10] = system: Inhibin beta A chain (activin A); experiment: INHBA (activin A) binders on microarrays, primary screen, biochemical, small-molecule microarray, 635 nm fluorescence scan (AID 1107); settings: small-molecule microarray binding, higher = more signal;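 further: mouse activin A protein probed at 4.33 µg/mL on printed slides; score merges bound-protein fluorescence near 667 nm with spot signal-to-noise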
# [11] = system: Human papillomavirus type 1a protein E7 (residues 44-93); experiment: HPV1a E7 fragment binders on microarrays, primary screen, biochemical, small-molecule microarray, residues 44-93, 635 nm fluorescence (AID 1108); settings: small-molecule microarray binding, fluorescence 635 nm; higher = more signal;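 further: E7 fragment applied at 1 µg/mL in TBST for 1 h at 4 C; score combines spot fluorescence with its signal to noise ratio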
# [12] = modulators of HCV replicon luciferase signal, primary screen, HCV replication inhibitor project, Huh7 cells, luciferase reporter (AID 1109); settings: 48 h, higher = more signal;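 further: huh7 hepatoma cells harbouring a luciferase neomycin HCV replicon reporter; luciferase luminescence as measure of HCV replicon replication; test concentration not given here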
# [13] = target: Left-right determination factor 2 (Homo sapiens) (UniProt O00292); experiment: LEFTY2 binders on small-molecule microarrays, primary screen, biochemical, small-molecule microarray, 635 nm fluorescence scan (AID 1110); settings: LEFTY2 binding, higher = more signal
# [14] = target: Calmodulin-1 (Homo sapiens) (UniProt P0DP23); experiment: CALM1 binders on microarrays, EGTA buffer, profiling panel, biochemical, small-molecule microarray, Cy5-labelled CALM1 (AID 1111); settings: Cy5-CALM1 binding fluorescence, higher = more signal;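 further: labelled calmodulin applied in Tris saline Tween buffer holding calcium plus EGTA and DTT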
# [15] = target: Calmodulin-1 (Homo sapiens) (UniProt P0DP23); experiment: calcium-bound CALM1 binders on microarrays, profiling panel, artefact control for SMM control-protein annotation, biochemical, small-molecule microarray, Cy5-labelled CALM1, plus calcium (AID 1112); settings: Cy5-CALM1 binding fluorescence, higher = more signal;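 further: score merges spot fluorescence with signal to noise from triplicate slides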
# [16] = small-molecule microarray binders of probe aWnt5a, primary screen, biochemical, biotinylated probe, 635/667 nm fluorescence (AID 1113); settings: higher = more signal;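 further: score merges 667 nm fluorescence intensity with signal-to-noise per printed feature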
# [17] = small-molecule microarray binders of probe aShh, primary screen, biochemical, biotinylated probe, 635/667 nm fluorescence (AID 1114); settings: higher = more signal;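 further: probe is biotin-labelled aShh protein from a stem cell growth factor screen; measures binding of labelled protein to compounds printed on the slide; score merges feature fluorescence at 667 nm with signal-to-noise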
# [18] = small-molecule microarray binders of probe aNog, primary screen, biochemical, biotinylated probe, 635/667 nm fluorescence (AID 1115); settings: higher = more signal;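 further: probe is biotinylated aNog protein used at 0.15 µg/mL for 1 h at 4 C; z-score combines 667 nm fluorescence of each spot with its signal to noise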
# [19] = target: Torsin-1A-interacting protein 1 (Homo sapiens) (UniProt Q5JTV8); experiment: LAP1 binders from COS7 cell lysate, primary screen, small-molecule microarray, 635/667 nm fluorescence (AID 1116); settings: COS7-hLAP1 lysate binding, 635 nm fluorescence, higher = more signal
# [20] = target: Alpha-bungarotoxin (Bungarus multicinctus) (UniProt P60615); experiment: alpha-bungarotoxin binders on microarray, profiling panel, artefact control for SMM control protein annotation, biochemical, small-molecule microarray, Alexa647 label, 635/667 nm fluorescence (AID 1117); settings: alpha-BTX-A647 binding fluorescence, higher = more signal
# Alpha-bungarotoxin (Bungarus multicinctus), sequence (P60615 whole entry, looked up): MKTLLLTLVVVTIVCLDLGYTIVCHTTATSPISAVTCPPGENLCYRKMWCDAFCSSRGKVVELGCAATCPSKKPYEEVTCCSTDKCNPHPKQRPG
# Torsin-1A-interacting protein 1 (Homo sapiens), sequence (Q5JTV8 whole entry, looked up): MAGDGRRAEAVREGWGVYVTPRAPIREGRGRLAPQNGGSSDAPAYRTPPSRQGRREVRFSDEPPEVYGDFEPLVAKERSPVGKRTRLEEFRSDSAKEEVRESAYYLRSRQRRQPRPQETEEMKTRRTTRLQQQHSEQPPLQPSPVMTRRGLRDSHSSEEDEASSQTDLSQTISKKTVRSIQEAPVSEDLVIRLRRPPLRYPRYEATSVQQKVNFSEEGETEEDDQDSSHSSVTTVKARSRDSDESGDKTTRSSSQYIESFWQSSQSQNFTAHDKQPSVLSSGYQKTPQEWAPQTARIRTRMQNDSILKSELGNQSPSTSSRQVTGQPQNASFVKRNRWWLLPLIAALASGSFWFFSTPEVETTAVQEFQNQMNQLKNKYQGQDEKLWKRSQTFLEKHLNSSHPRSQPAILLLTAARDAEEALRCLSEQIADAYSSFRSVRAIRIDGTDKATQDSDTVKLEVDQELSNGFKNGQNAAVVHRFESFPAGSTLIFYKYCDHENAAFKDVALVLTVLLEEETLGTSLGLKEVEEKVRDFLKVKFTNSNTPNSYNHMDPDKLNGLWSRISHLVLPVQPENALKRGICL
# Fibroblast growth factor 10 (Homo sapiens), sequence (O15520 whole entry, looked up): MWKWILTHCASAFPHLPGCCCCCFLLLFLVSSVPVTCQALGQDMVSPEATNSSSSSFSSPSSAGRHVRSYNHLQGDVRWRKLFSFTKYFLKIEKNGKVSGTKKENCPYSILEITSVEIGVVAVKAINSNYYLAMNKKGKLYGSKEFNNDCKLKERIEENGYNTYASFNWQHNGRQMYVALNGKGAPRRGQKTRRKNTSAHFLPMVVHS
# Follistatin-related protein 3 (Homo sapiens), sequence (O95633 whole entry, looked up): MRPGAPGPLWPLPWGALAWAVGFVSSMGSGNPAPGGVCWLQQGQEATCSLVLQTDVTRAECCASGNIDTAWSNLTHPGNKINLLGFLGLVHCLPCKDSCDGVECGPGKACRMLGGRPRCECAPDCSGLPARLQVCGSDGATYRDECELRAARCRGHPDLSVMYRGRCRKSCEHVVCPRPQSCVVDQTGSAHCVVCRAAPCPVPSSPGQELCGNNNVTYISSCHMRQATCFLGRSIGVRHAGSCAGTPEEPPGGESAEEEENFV
# Left-right determination factor 2 (Homo sapiens), sequence (O00292 whole entry, looked up): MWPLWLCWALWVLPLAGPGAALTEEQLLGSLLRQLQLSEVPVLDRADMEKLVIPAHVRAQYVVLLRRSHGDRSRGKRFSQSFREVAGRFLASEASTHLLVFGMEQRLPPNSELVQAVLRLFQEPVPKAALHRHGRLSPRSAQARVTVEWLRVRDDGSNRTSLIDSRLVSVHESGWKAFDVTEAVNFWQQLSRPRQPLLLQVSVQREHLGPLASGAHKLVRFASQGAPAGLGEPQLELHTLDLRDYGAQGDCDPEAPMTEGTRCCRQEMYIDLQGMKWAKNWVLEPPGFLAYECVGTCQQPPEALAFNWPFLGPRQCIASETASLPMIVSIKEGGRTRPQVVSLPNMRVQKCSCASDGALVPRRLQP
# Dickkopf-related protein 1 (Homo sapiens), sequence (O94907 whole entry, looked up): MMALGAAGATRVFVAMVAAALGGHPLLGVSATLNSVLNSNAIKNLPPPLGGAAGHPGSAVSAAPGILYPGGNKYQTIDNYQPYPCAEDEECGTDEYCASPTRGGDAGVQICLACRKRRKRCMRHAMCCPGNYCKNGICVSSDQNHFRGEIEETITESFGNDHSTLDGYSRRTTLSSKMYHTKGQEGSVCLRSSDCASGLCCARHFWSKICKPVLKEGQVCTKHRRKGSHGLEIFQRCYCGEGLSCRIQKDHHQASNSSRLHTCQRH
# Epidermal growth factor receptor (Homo sapiens), sequence (P00533 whole entry, looked up): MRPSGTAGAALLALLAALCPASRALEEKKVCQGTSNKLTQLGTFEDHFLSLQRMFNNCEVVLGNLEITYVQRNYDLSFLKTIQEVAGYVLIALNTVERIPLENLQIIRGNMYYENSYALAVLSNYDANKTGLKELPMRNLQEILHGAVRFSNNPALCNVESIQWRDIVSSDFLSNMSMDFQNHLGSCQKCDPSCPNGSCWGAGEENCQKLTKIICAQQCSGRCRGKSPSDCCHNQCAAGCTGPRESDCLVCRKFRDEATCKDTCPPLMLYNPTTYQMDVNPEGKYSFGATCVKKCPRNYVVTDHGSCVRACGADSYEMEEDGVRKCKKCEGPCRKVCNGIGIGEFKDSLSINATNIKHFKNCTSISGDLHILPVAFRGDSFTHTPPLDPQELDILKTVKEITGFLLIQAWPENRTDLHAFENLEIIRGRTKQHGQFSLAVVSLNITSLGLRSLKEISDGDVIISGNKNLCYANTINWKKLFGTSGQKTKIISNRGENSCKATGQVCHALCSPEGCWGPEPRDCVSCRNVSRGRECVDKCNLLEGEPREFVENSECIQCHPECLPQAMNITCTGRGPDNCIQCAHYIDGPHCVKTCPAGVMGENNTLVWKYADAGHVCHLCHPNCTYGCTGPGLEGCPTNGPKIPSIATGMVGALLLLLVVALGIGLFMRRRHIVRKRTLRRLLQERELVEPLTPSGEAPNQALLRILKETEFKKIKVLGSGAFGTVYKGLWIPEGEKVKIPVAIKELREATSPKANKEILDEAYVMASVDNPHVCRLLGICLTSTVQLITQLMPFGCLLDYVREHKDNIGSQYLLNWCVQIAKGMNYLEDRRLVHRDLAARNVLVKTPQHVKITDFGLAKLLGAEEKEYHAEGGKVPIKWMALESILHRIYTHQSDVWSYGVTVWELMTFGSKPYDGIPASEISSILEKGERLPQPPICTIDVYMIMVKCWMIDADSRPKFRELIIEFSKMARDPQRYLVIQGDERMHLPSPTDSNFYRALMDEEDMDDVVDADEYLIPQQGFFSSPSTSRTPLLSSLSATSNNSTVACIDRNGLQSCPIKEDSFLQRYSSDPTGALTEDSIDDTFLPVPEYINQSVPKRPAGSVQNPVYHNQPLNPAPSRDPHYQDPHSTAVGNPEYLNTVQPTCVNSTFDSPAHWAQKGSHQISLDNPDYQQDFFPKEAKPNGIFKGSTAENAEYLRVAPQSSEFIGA
Structure (SMILES),composite z-score [1],composite z-score [2],composite z-score [3],z-score [4],composite z-score [5],composite z-score [6],composite z-score [7],composite z-score [8],composite z-score [9],composite z-score [10],composite z-score [11],z-score [12],composite z-score [13],composite z-score [14],composite z-score [15],composite z-score [16],composite z-score [17],composite z-score [18],composite z-score [19],composite z-score [20]
CCN1C(=O)[C@H]2[C@H]3[C@H](O)[C@H](O)CC(=NOCC=C(C)CCC=C(C)C)[C@H]3CC[C@H]2C1=O,0.908,-0.338,-1.31,0.886 (inactive),1.13,1.17,1.18,1.43,1.74,1.1,0.614,-0.504,1.01,-1.01,-2.13,-0.0704,-0.0626,0.161,0.507,-0.476
CCOC(=O)[C@H](Cc1ccccc1)NC(=O)CCC1CC(OC(=O)NCc2ccc3c(c2)OCO3)CC2(CCCC(COC(=O)NCc3ccccc3)O2)O1 (stereo not given in full),0.403,-0.125,-0.468,-1.03 (inactive),1.02,0.78,0.361,1.02,0.606,-0.303,1.33,-1.08,0.619,0.351,-0.298,-0.128,-0.0793,0.041,0.183,0.463
C[C@H](c1ccccc1)N1C(=O)[C@H]2[C@H]3[C@H](O)[C@H](O)CC(=O)[C@@H]3CC[C@H]2C1=O,-0.0226,-0.0352,-0.394,0.737 (inactive),0.615,-0.0137,0.268,0.344,0.822,-1.79,-0.81,-1.22,0.417,-0.229,-0.465,-0.0495,-0.237,0.0638,-0.0506,0.3
Cn1c(=O)n2n(c1=O)[C@H]1[C@H](O)[C@@H]3O[C@@H]3C(=NOC[C@@H](O)COCc3ccco3)[C@H]1CC2,0.608,-0.198,-0.505,-0.695 (inactive),0.131,0.698,0.475,0.541,0.0999,0.0409,0.499,0.481,0.83,0.132,-0.844,-0.216,-0.468,0.964,0.314,0.318
CC(C)[C@@H](OCc1ccccc1)[C@H](C)C=NOC[C@@H](C)[C@H](OCc1ccccc1)C(C)C,0.556,-0.319,-0.552,0.741 (inactive),0.5,-0.076,0.363,0.303,0.429,-0.0094,0.255,-0.534,0.885,0.148,-0.546,-0.101,-0.0685,-0.132,0.0528,0.312
COC(=O)[C@H](C)NC(=O)CCC1CC(OC(=O)NCc2ccc3c(c2)OCO3)CC2(CCCC(COC(=O)NCCOc3ccccc3)O2)O1 (stereo not given in full),0.46,-0.211,-0.636,-2.8 (inactive),0.658,1.29,0.536,0.649,0.679,0.0689,0.966,-0.424,0.581,-0.0874,-0.604,-0.129,-0.138,-0.283,0.267,0.83
COC(=O)[C@H](C)NC(=O)CCC1CC(OC(=O)NCCc2ccc(F)cc2)CC2(CCCC(COC(=O)NCCc3ccc(Cl)cc3)O2)O1 (stereo not given in full),0.316,0.0144,-0.615,-0.137 (inactive),1.07,0.987,0.344,1.29,1.05,0.0063,1.29,-0.0845,1.2,0.922,0.232,-0.224,-0.138,-0.299,0.428,0.763
CCOC(=O)[C@H](Cc1ccccc1)NC(=O)CCC1CC(OC(=O)NCc2ccc3c(c2)OCO3)CC2(CCCC(COC(=O)NCC3CCCCC3)O2)O1 (stereo not given in full),0.599,-0.151,-0.5,-0.481 (inactive),0.802,1.27,0.44,1.05,0.655,-0.0031,1.31,-0.443,0.617,0.433,-0.135,-0.0179,-0.299,-0.167,0.517,0.629
COc1cccc([C@H]2Oc3ccc(OC)cc3C(=NO[C@H](C)c3cn([C@@H]4COC[C@H]4O)nn3)[C@@H]2O)c1,0.53,-0.393,-0.381,-0.992 (inactive),-0.481,-1.14,-0.0724,-0.525,0.0385,0.0726,-0.632,-0.0869,-0.647,0.0409,-0.421,-0.184,-0.147,-0.36,-0.1,1.7
COc1ccc(CCNC(=O)[C@@H]2c3ccccc3C(=O)N(c3ccc(C)cn3)[C@H]2c2ccc(CO)cc2)cc1,1.73,0.263,1.19,-0.403 (inactive),-1.06,-0.37,-1.68,-1.16,-2.4,-0.082,-0.618,0.267,-1.76,-0.822,-0.796,-0.242,-0.367,-0.266,3.04,-0.955
CCOC(=O)C1=CCC(c2cc3ccccc3[nH]2)NC1 (stereo not given),1.47,1.1,1.31,-1.02 (inactive),0.0855,0.233,0.242,0.0799,-0.494,1.65,-0.192,-0.312,0.208,-0.219,0.19,0.0438,0.204,0.562,0.97,0.864

# — PubChem BioAssay
